From ChEMBL document CHEMBL1857833, “Screening and optimization of specific chemical series against human African Trypanosomiasis (HAT)”
About 390 (8.9%) of roughly 4,400 compounds showed an effect of 50% or more. Many of the other results were omitted from the sample, so strong results are more common in it than they were.

Tested on: Trypanosoma brucei
Assay: DNDI: Inhibition of Human African Trypanosomiasis, SBRI 427, in vitro at 2 ug.mL-1
Type: functional

SMILES | % inhibition [%]
CN(Cc1coc(-c2ccccc2F)n1)Cc1cccc2ccccc12 | -49
CCOc1ccc(-c2nc(CNC(CC)COC)co2)cc1 (centres undefined) | 21
Cc1cccc(-c2nc(Cn3nc(N)cc3C)co2)c1 | 9
Cc1ccc(/C(=N/O)NC2CCCCC2)c(Oc2cc(Cl)ccc2Cl)n1 | 97
O/N=C(\NC1CCCCC1)c1ccc(Oc2cc(Cl)ccc2Cl)nc1 | 98
CCc1ccc(Oc2ccc(/C(=N/O)NC3CC3)cn2)cc1 | 8
O/N=C(\NCc1c(F)cccc1F)c1cccnc1Oc1ccc(F)cc1 | 94
COc1ccccc1CN/C(=N\O)c1cccnc1Oc1cccc(C)c1C | 7
O/N=C(\NC1CCC1)c1cccnc1Oc1ccc2c(c1)CCCC2 | 100
CC1CCCC(NCc2coc(-c3cccc(F)c3)n2)C1C (centres undefined) | 10
COc1cccc(-c2nc(CN(C)CCC#N)co2)c1 | 4
COc1ccc(-c2nc(CN3CCN(C)CC3)co2)cc1 | 4
Cn1nc(C(C)(C)C)cc1NCc1coc(-c2cccc3ccccc23)n1 | 25
CN(/C(=N\O)c1ccnc(Oc2cccc3c2CCCC3)c1)C1CCCCC1 | 14
CCN(CC)CCCNCc1coc(-c2ccc(F)cc2)n1 | -8
CC(C)(C)CN/C(=N\O)c1ccc(Oc2cc(Cl)ccc2Cl)nc1 | 99
Cc1ccc(-c2nc(CNCc3ccc(C)o3)co2)cc1 | -7
CCc1ccc(Oc2ccc(/C(=N/O)N3CCSCC3)cn2)cc1 | 16
Cc1ccc(-c2nc(CN3CCN(c4ccc(F)cc4)CC3)co2)cc1 | 0
CSc1ccc(Oc2nc(C)ccc2/C(=N/O)n2nc(C)cc2C)cc1C | 16
Cc1ccc(/C(=N/O)NC2CC(C)CC(C)(C)C2)c(Oc2ccc(Cl)cc2-c2ccno2)n1 (centres undefined) | 16
Cc1ccc(/C(=N/O)NCc2ccccc2)c(Oc2ccc(F)c(F)c2)n1 | 23
Cc1ccc(CN/C(=N\O)c2ccnc(Oc3cccc4c3CCCC4)c2)o1 | 40
Brc1ccc(-c2nc(CNCCc3ccccn3)co2)cc1 | -9
Fc1cccc(-c2nc(CNC3CCc4ccccc43)co2)c1 (centres undefined) | 13
COc1cc(-c2nc(CNCC(c3ccccc3)c3ccccc3)co2)cc(OC)c1OC | 22
C=CCN(Cc1coc(-c2ccccc2Cl)n1)C1CCCCC1 | 13
Clc1ccccc1-c1nc(CN2CCCc3ccccc32)co1 | 1
Cc1ccc(Oc2nc(C)ccc2/C(=N/O)N2CCSC2)c(C)c1 | 26
